# Data published in PubChem BioAssay AID504408 (Broad Institute, 2011).
# The campaign covered roughly 300,000 compounds. About 5,200 (1.7%) were called active.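 Rule for the calls: active = mean replicate activation of at least 50% with a set share of replicates each reaching 50%; inconclusive = only one of those two conditions met; inactive = mean below 50% and too few replicates reaching it.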 The list comes from a sample in which actives are over-represented; it also holds similar structures and randomly drawn compounds.
# Assay: HSF-1 activators, primary screen, NIH3T3-HGL cells, MG132 stress, luminescence, single point (AID 504408);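 note: 0% = median of the neutral control wells and 100% = twice that signal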
# Details: NIH3T3-HGL HSF-1 luciferase reporter, MG132, 8 h; at 9 µM; active compounds read high; 100% = twice DMSO control signal
row,SMILES,activation
1,CC(C)C(=O)Nc1cccc(NC(=O)c2ccc([N+](=O)[O-])cc2Cl)c1,32.5% (inactive)
2,O=C(c1cc(-c2ccc(Cl)s2)nc2ccccc12)N1CCOCC1,0.352% (inactive)
3,Cc1ccc(S(=O)(=O)N(CC(=O)N2CCc3ccccc3C2)c2cccc(Cl)c2)cc1,13% (inactive)
4,N[C@@H](Cc1ccccc1)C(=O)N1CCOCC1,-19.9% (inactive)
5,Cc1ccc(C(=O)NC2CCCC(C)C2C)cc1S(=O)(=O)N1CCCCC1 (configuration not stated),2.09% (inactive)
6,CCOc1ccc(/C=C/C(=O)N(CC)CC(=O)NCc2cccs2)cc1OC,-14% (inactive)
7,Cc1ccc(NS(=O)(=O)c2ccc(C(=O)NCCCN3CCOCC3)cc2)cc1,-3.65% (inactive)
8,O=S(=O)(NCCCc1ccccc1)c1ccc(Br)cc1,11.6% (inactive)
9,O=C(Nc1ncccc1O)c1ccc(C(=O)c2ccccc2)cc1,-2.58% (inactive)
10,N/C(Cc1ccc([N+](=O)[O-])cc1)=N\OC(=O)C1CCCCC1,-5.43% (inactive)
11,O=C(Nc1ccccc1)Nc1ccccc1C(=O)NCc1ccco1,25.4% (inactive)
12,CC1CCCCC1NC(=O)c1cc(=O)[nH]c2ccccc12 (configuration not stated),1.85% (inactive)
13,Cc1nn(-c2ccccc2)c(Cl)c1C(=O)Nc1ccccc1,-8.73% (inactive)
14,Cc1ccc(OCC(=O)Nc2ccc(N3CCN(C(=O)c4ccco4)CC3)cc2)c(C)c1,67.8% (active)
15,Oc1ccc(-c2cccc(-c3ccc(O)cc3)c2)cc1,62% (active)
16,Oc1ccc(CN2CCN(c3ncccn3)CC2)cc1,7.28% (inactive)
17,CCc1nnc(NS(=O)(=O)c2ccc(NC(=O)c3cccc(OC(F)(F)C(F)F)c3)cc2)s1,-15.3% (inactive)
18,O=C(Nc1cc(S(=O)(=O)N2CCOCC2)ccc1OCC(F)(F)F)c1ccc(N2CCCC2=O)cc1,-1.99% (inactive)
19,O=C(c1ccncc1)N1CCN(c2ccc3ccccc3n2)CC1,-4.23% (inactive)
20,Clc1ccc(Nc2ccc3ccccc3n2)cc1,5.69% (inactive)
21,CCN1C(=O)[C@H]2[C@@H](c3ccc(C)cc3)N3C(=O)N(c4cccc(Br)c4)C(=O)[C@@]3(CC)[C@H]2C1=O,-10.8% (inactive)
22,COc1ccc(-c2c(C#Cc3ccccc3)c3ccccc3n2C)cc1,64.2% (active)
23,Cc1ccc(OCC(=O)Nc2nnc(-c3ccco3)s2)cc1,2.22% (inactive)
24,CCOC(=O)N1CCN(C(=O)c2ccc3c(c2)N(Cc2ccc(C)cc2)CCS3)CC1,9.82% (inactive)
25,Cc1ccc(S(=O)(=O)NCCC(=O)OCC(=O)N(C)c2ccccc2)cc1,2.24% (inactive)
26,COc1ccc(CCc2nc(-c3cccs3)no2)cc1,65% (active)

row,SMILES,activation
1,CC(OC(=O)c1ccc(S(=O)(=O)N2CCOCC2)cc1)c1ccccc1 (configuration not stated),13.9% (inactive)
2,CCC(=O)NC(=S)Nc1ccc(NC(=O)c2ccco2)c(Cl)c1,7.81% (inactive)
3,CCCn1c(C)cc(-c2csc(NC(=O)CCc3nc4ccccc4c(=O)[nH]3)n2)c1C,-8.73% (inactive)
4,S=C1NC(c2ccccc2)=NCN1c1ccc(Br)cc1,55% (active)
5,CN(CC(=O)NNC(=O)CNC(=O)c1ccccc1Cl)S(=O)(=O)c1ccc(Cl)cc1,-6.99% (inactive)
6,Cc1ccc(C(=O)OCc2nc(N)nc(Nc3ccccc3C)n2)cc1,-1.52% (inactive)
7,Cc1ccc(SCCC(=O)OCC(=O)Nc2ncc(Cl)cc2Cl)cc1,1.1% (inactive)
8,CCCCn1c(N)c(N(CC(C)C)C(=O)c2cccc(S(=O)(=O)N3CC(C)OC(C)C3)c2)c(=O)[nH]c1=O (configuration not stated),-0.424% (inactive)
9,O=[N+]([O-])C(=c1ccc2c(c1)N1C3=C(CCCC3)CC3CCCCC31N=2)[N+](=O)[O-] (configuration not stated),74.2% (active)
10,COc1cccc(NC(=O)CSc2nnc(-c3cccnc3)o2)c1,11.6% (inactive)
11,CCC1Nc2ncnc(N3CCN(c4ccccc4)CC3)c2N(Cc2ccc(Cl)cc2)C1=O (configuration not stated),22.3% (inactive)
12,COc1cccc(N2CC(NS(=O)(=O)c3cccs3)CC2=O)c1 (configuration not stated),2.81% (inactive)
13,O=C(NCCC1CCCCN1S(=O)(=O)c1cccs1)C(=O)Nc1ccc(F)cc1F (configuration not stated),-7.29% (inactive)
14,CS(=O)(=O)N(CC(=O)N1CCc2ccccc2C1)c1ccc(Br)cc1,-4.09% (inactive)
15,CCCSc1nc2[nH]ncc2c(=O)[nH]1,-12.9% (inactive)
16,COc1ccc(-c2cnc(SCCNC(=O)c3ccc4c(c3)OCO4)[nH]2)cc1,9.08% (inactive)
17,CCCc1cc(-c2nc(-c3ccc(C)cc3)cs2)ccn1,7.82% (inactive)
18,CC(=O)c1sc(NC(=O)CCCOc2ccccc2C)nc1C,35.1% (inactive)
19,O=C(CC1SC(N2CCCC2)=NC1=O)Nc1ccc(C(=O)NCCc2ccc(F)cc2)cc1 (configuration not stated),-12% (inactive)
20,CC1(C)CC(N2CCN(C(c3ccccc3)c3ccccc3)CC2)=CC(=[N+]2CCCCC2)C1,59.1% (active)
21,COc1ccccc1N1CCN(S(=O)(=O)c2ccc(Cl)cc2)CC1,4.97% (inactive)
22,Cc1ccc(S(=O)(=O)N(C)C)cc1NC(=O)COC(=O)c1c(C)noc1C,63.2% (active)
23,COc1ccc(S(=O)(=O)N2CCC(C(=O)N3CCc4ccccc4C3)CC2)cc1OC,-2.14% (inactive)
24,Cc1ccc(NC(=O)c2cccs2)cc1S(=O)(=O)N(C)C,-11.9% (inactive)
25,O=C1N=C(N2CCCC2)S/C1=C\c1cccc(Br)c1,103% (active)
26,CCCNC(=O)c1ccc(Cl)c(Cl)c1,8.76% (inactive)

row,SMILES,activation
1,Cc1cccc(C(=O)NCc2nnc(SC(C)C(=O)Nc3nnc(C)s3)n2C)c1 (configuration not stated),-1.45% (inactive)
2,COC(=O)c1ccc(NS(=O)(=O)c2cc3c4c(c2)C(C)C(=O)N4CCC3)cc1 (configuration not stated),21.6% (inactive)
3,O=C(Nc1ccc(Cl)cn1)Nc1cccs1,69.7% (active)
4,CCOC(=O)c1c(-c2ccc(C)cc2)csc1/N=C(\C)C1=C(O)c2ccccc2C1=O,9.57% (inactive)
5,CCOC(=O)c1sc(C)c2c1NC(C)(c1cccc3ccccc13)NC2=O (configuration not stated),97.8% (active)
6,O=C(NCc1ccncc1)c1ccc(NS(=O)(=O)c2cccc([N+](=O)[O-])c2)cc1,5.25% (inactive)
7,Cc1cccc(C2C3=C(CCCC3=O)N=C3c4ccccc4C(=O)C32)c1 (configuration not stated),78.2% (active)
8,O=C1CCCN1C(=O)COc1ccc([N+](=O)[O-])cc1,-3.27% (inactive)
9,CC1CCN(C(=O)c2cccc(S(=O)(=O)N3CCCc4ccccc43)c2)CC1,9.01% (inactive)
10,Cc1ccc(-c2csc(-c3cc(C)on3)n2)cc1,28.5% (inactive)
11,Cc1cccc([C@@H]2[C@@H]3C(=O)N(Cc4ccccc4)C(=O)[C@@H]3[C@]3(Cc4ccc(Cl)cc4)C(=O)N(c4cccc(Cl)c4)C(=O)N23)c1,13.8% (inactive)
12,COc1ccc(OCC(=O)Nc2nnc(-c3ccco3)s2)cc1,3.21% (inactive)
13,Cc1cc(C)c(C#N)c(SCc2[nH]nc3c2C(c2ccccc2)C(C#N)=C(N)O3)n1 (configuration not stated),64% (active)
14,O=C(CNC(=O)C12CC3CC(CC(C3)C1)C2)OCC(=O)N1CCCCC1,10.8% (inactive)
15,CCCNC(=O)c1onc(CSc2ccc(F)cc2)c1C(=O)NC(C)C,-0.0105% (inactive)
16,Cc1cc(C(=O)N/N=C/c2ccc(N3CCOCC3)cc2)c(C)o1,-5.06% (inactive)
17,Clc1cccc(-c2nc3nc4ccccc4nc3n2Cc2ccco2)c1,79.2% (active)
18,CC(C)(C)S(=O)(=O)c1ccccc1-c1noc(-c2ccccc2)c1C(N)=O,-2.64% (inactive)
19,CCOc1ccccc1OCC(=O)Nc1ccccc1C(=O)NC1CC1,-12.2% (inactive)
20,CCCCOC(=O)CCCc1ccc([N+](=O)[O-])cc1[N+](=O)[O-],65% (active)
21,O=C(COc1ccc(Cl)cc1)Nc1ccccc1CO,3.44% (inactive)
22,COc1ccc(NS(=O)(=O)c2ccc(C)c(C(=O)N(C)Cc3ccc(OC)cc3OC)c2)cc1,-13.6% (inactive)
23,CCOC(=O)C(C)n1cnc2sc(C)c(C)c2c1=O (configuration not stated),6.07% (inactive)
24,Cc1ccc(C(=O)Nc2ccc(C)c(S(=O)(=O)N(C)C)c2)s1,78.5% (active)
25,Cc1ccc(-n2nc(C)c(/C=N/NC(=O)c3cccs3)c2Cl)cc1,-8.54% (inactive)
26,COC(=O)[C@]1(C)N[C@H](c2ccc(-c3ccc(Cl)c(Cl)c3)cc2)[C@@H]2C(=O)N(C)C(=O)[C@@H]21,23% (inactive)

row,SMILES,activation
1,N#CC1(NC(=O)COC(=O)Cc2n[nH]c(=O)c3ccccc23)CCCCC1,3.96% (inactive)
2,O=C(/C(=C/c1cccc(Cl)c1)c1nc2ccccc2[nH]1)c1ccccc1,199% (active)
3,Cc1cccc(C(=O)NCC(=O)OCC(=O)N2CC3(C)CC2CC(C)(C)C3)c1 (configuration not stated),15.9% (inactive)
4,COc1ccc(/C=C/C(=O)c2ccc(NS(=O)(=O)c3ccc(C)cc3)cc2)cc1O,200% (active)
5,COc1ccccc1C(=O)Nc1ccc(NC(=O)c2ccco2)c(C)c1,-0.874% (inactive)
6,COc1ccc(C2CC(c3ccccc3)=NN2C(=O)c2ccc(Cl)c([N+](=O)[O-])c2)cc1 (configuration not stated),73.2% (active)
7,CC1(C)O[C@H]2CC(=O)OCC23[C@H]2CC[C@@]4(C)[C@H](c5ccoc5)OC(=O)[C@H]5O[C@]54[C@]2(C)C(=O)C[C@@H]13 (some centres not stated),0.574% (inactive)
8,CCCn1c(SCC(=O)c2ccc3c(c2)OCCO3)nnc1C(C)C,62.4% (active)
9,Cc1ccc(C(=O)NNC(=O)c2ccncc2)cc1S(=O)(=O)N1CCCCC1,-9.07% (inactive)
10,C=CCOc1cccc(C2C(C(=O)c3ccc(C)o3)=C(O)C(=O)N2c2nnc(C)s2)c1 (configuration not stated),-4.03% (inactive)
11,Cc1nc(-c2ccc(Cl)cc2)sc1C(=O)CBr,75.1% (active)
12,Nc1cccc(-c2cc(-c3ccccc3)nc(-c3cccc(N)c3)n2)c1,-6.32% (inactive)
13,Cc1ccc(-n2ncc3c(N4CCN(c5ccc(F)cc5)CC4)ncnc32)c(C)c1,57.9% (active)
14,Cn1c2ccccc2c(=O)c2c(=O)n(Cc3ccco3)c(COc3ccccc3)nc21,17.1% (inactive)
15,CCOc1ccc(S(=O)(=O)NCCC(=O)N2CCCCCCC2)cc1,4.97% (inactive)
16,c1cnc(Nc2nc(-c3ccc4ccccc4c3)cs2)nc1,38.8% (inactive)
17,COc1cccc(C(=O)NCCS(=O)(=O)NCC2CCCO2)c1 (configuration not stated),-6.64% (inactive)
18,O=C(NCC(c1ccco1)N1CCc2ccccc21)c1cccc(F)c1 (configuration not stated),33.2% (inactive)
19,N#CC1(NC(=O)COC(=O)CSc2ccc(F)cc2)CCCCC1,0.517% (inactive)
20,COc1ccc(C(=O)Nc2c(Cl)cc(Cl)cc2C(=O)N2CCC(C)CC2)cc1,18% (inactive)
21,Cc1ccc(-c2c3c(=O)n(C)c(=O)n(C)c3cn2-c2ccccc2O)cc1,3.5% (inactive)
22,Nc1ccccc1/C=N\N=C/c1ccccc1N,1.94% (inactive)
23,CSc1ncc(Sc2ccccc2)c(C(=O)O)n1,21.8% (inactive)
24,Cc1ccc(NC(=O)CSc2cccc3cccnc23)c(C)c1,4.2% (inactive)
